Measured values from the supplement of paper PMC9254222.
In all, about 1,100 compounds were measured (“Wnt reporter firefly/Renilla luciferase ratio relative to plate median”: median about 1.1, highest 2% from about 1.6 on). Only a selection was taken, and the highest values are over-represented in it overall.

System: HEK293T (UBE3A T485A transfected, BAR Wnt reporter)
Test: Wnt reporter firefly/Renilla luciferase ratio relative to plate median (fold (linear ratio)); higher = more Wnt/beta-catenin reporter activation
Details: 24 h
Procedure, shortened: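 Wnt activity (firefly/Renilla ratio) and cell health (raw Renilla) were read with Dual-Glo luciferase and median-centred plate by plate. HEK293T cells, at 4500 cells/well in white 384-well plates with DMEM plus 10% FBS at 37°C and 5% CO2, carried a transfected BAR firefly luciferase Wnt reporter, TK-Renilla and an expression plasmid. The chemicals were applied by robot at 0.01–100 uM for 24 h, beginning four hours after transfection, and results were averaged across four biological replicates.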

Row | Compound | Wnt reporter firefly/Renilla luciferase ratio (concentration: 0.1 uM) | Wnt reporter firefly/Renilla luciferase ratio (concentration: 1 uM) | Wnt reporter firefly/Renilla luciferase ratio (concentration: 10 uM) | Wnt reporter firefly/Renilla luciferase ratio (concentration: 100 uM) | Wnt reporter firefly/Renilla luciferase ratio (concentration: 0.01 uM)
1 | CO[C@H]1/C=C/O[C@@]2(C)Oc3c(C)c(O)c4c(O)c(c(/C=N/N5CCN(C)CC5)c(O)c4c3C2=O)NC(=O)/C(C)=C\C=C\[C@H](C)[C@H](O)[C@@H](C)[C@@H](O)[C@@H](C)[C@H](OC(C)=O)[C@@H]1C [Rifampicin] | 1.29 | 1.07 | 1.27 | 0.362 | –
2 | CN1C(=O)CC[C@H]1c1cccnc1 [Cotinine] | 0.928 | 0.981 | 1.03 | 1.13 | –
3 | CC(=O)c1ccccc1 [Acetophenone] | 1.48 | 1.03 | 1.27 | 1.46 | –
4 | CCO[Si](CCCNC(N)=O)(OCC)OCC [1-[3-(Triethoxysilyl)propyl]urea] | 1.11 | 0.853 | 1.36 | 1.66 | –
5 | CS(=O)(=O)c1ccc([C@@H](C[C@H]2CCC(=O)C2)C(=O)Nc2cnccn2)cc1Cl [Piragliatin] | 1.03 | 0.959 | 1.02 | 1.3 | –
6 | CCCCCCCCOc1ccc(C(=O)c2ccccc2)c(O)c1 [Octabenzone] | 1.12 | 1.08 | 0.916 | 1.2 | –
7 | Cc1ccc(N(C)C)cc1 [N,N,4-Trimethylaniline] | 1.08 | 1.2 | 1.06 | 0.933 | –
8 | CCc1ccc(CCOc2ccc(CC3SC(=O)NC3=O)cc2)nc1.Cl (stereo not given) [Pioglitazone hydrochloride] | 0.94 | 0.896 | 0.903 | 1.1 | –
9 | CCOC(=O)C(C)Oc1ccc(Oc2nc3ccc(Cl)cc3o2)cc1 (stereo not given) [Fenoxaprop-ethyl] | 1.37 | 0.888 | 0.884 | 0.813 | 1.14
10 | O=C(O)c1cccc(C(=O)O)c1 [1,3-Benzenedicarboxylic acid] | 1.21 | 1.28 | 1.24 | 1.02 | –
11 | O=C(OCCOCCOC(=O)c1ccccc1)c1ccccc1 [Diethylene glycol dibenzoate] | 1.08 | 1.16 | 1.34 | 1.44 | –
12 | [Cl-].c1ccc(C[n+]2cccc3ccccc32)cc1 [1-Benzylquinolinium chloride] | 0.993 | 0.903 | 1.05 | – | –
13 | CCCC(=O)O [Butanoic acid] | 1.31 | 1 | 1.12 | 1.62 | –
14 | CC[C@H](NC(=O)c1cc(F)ccc1[N-]S(=O)(=O)c1cccc2cccnc12)c1ccccc1.[Na+] | 1.22 | 1.08 | 1.18 | 0.234 | –
15 | c1ccc(C(O[C@@H]2CCCN(CCc3ccc4c(c3)OCO4)C2)c2ccccc2)cc1 [Zamifenacin] | 1.15 | 1.05 | 0.996 | 1.13 | –
16 | CCCCOC(=O)CCCCCCCCC(=O)OCCCC [Dibutyl decanedioate] | 0.951 | 0.896 | 0.802 | 2.33 | –
17 | CC(C)CC(C=O)NC(=O)C(CC(C)C)NC(=O)C(CC(C)C)NC(=O)OCc1ccccc1 (stereo not given) | 0.85 | 2.61 | – | – | 0.993
18 | CCOC(N)=O [Urethane] | 1.05 | 0.955 | 1.11 | 1.3 | –
19 | O=C(CCCN1CCC(O)(c2ccc(Cl)cc2)CC1)c1ccc(F)cc1 [Haloperidol] | 1.01 | 0.984 | 0.916 | 0.572 | –
20 | CCCCCCCCCCCCCCOS(=O)(=O)[O-].[Na+] [Sodium myristyl sulfate] | 1.14 | 1.11 | 1.06 | 0.293 | –
21 | CS(=O)(=O)O.Cc1nccn1-c1ccc(Sc2cccc(C3(C(N)=O)CCOCC3)c2)cc1 | 1.01 | 0.73 | 0.387 | 0.282 | –
22 | CC#C[C@]1(O)CC[C@H]2[C@@H]3CCC4=CC(=O)CCC4=C3[C@@H](c3ccc(N(C)C)cc3)C[C@@]21C [Mifepristone] | 0.957 | 0.893 | 0.624 | 0.0932 | –
23 | OCC(O)CO [Glycerol] | 1.1 | 0.905 | 1.05 | 1.04 | –
24 | C[C@@H](Oc1ccc(CNC(=O)c2cccnc2Oc2ccc3c(c2)OCO3)c(F)c1)C(=O)O | 1.14 | 1.12 | 1.13 | 1.33 | –
25 | COc1ccc(CC(N)C(=O)NC2C(CO)OC(n3cnc4c(N(C)C)ncnc43)C2O)cc1 (stereo not given) [Puromycin] | 0.78 | 0.249 | – | – | 0.865
26 | CCC(C)N(C)C(=O)c1cc2ccccc2c(-c2ccccc2Cl)n1 (stereo not given) | 0.925 | 1.31 | 1.03 | 0.292 | –
27 | CC(=O)[C@@]1(O)CC[C@H]2[C@@H]3CCC4=CC(=O)CC[C@]4(C)[C@H]3CC[C@@]21C [17alpha-Hydroxyprogesterone] | 1.06 | 1.02 | 1.03 | 0.475 | –
28 | CCCCOC(=O)c1ccccc1 [Butyl benzoate] | 1.4 | 0.911 | 1.09 | 1.11 | –
